# Results as given in PubChem BioAssay (NCI).
# Values joined by “and” are separate entries in the source; they are usually repeats but may differ in a detail not shown here. Identical values can stand only once. Compounds without any hit were thinned out: in the full panel of roughly 83,000, 20% have a hit.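 Note: values are percent growth. 100 is the growth of untreated cells, values between 100 and 0 indicate rising inhibition; between -100 and 0 indicates cell death.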 Active and inactive are the calls of the source.
# Test system: OVCAR-8 ovarian
# Assay: NCI-60 one-dose screen, 48 h (100 = growth as untreated, 0 = no growth, -100 = all killed)
# Conditions: 0.25 µM
# Experimental: Growth inhibition of the OVCAR-8 human tumor cell line is measured as a screen for anti-cancer activity. Cells are grown in 96 well plates and exposed to the test compound for 48 hours. Compounds are tested at a single concentration, which is 10^-5 M for most compounds. The reported endpoint is percent growth (GI% or GIPRCNT), where numbers from 0 - 100% represent growth inhibition, and numbers from -100% - 0 represent cell death. For example, a value of 40 represents 60% growth inhibition. A value of 0 means no net growth occurred over the course of the experiment. A value of -40 indicates 40% of cells at the beginning of the experiment died by the end of the experiment. A value of -100 means all cells are dead at the end of the experiment.
# NCI-60 Human Tumor Cell Lines Screen was performed using the standard one-dose NCI protocol, which is described in more detail at https://dtp.cancer.gov/discovery_development/nci-60/default.htm.
# Compounds with GIPRCNT values below 10 were considered active. Activity score was based on GIPRCNT using the following formula: […]
# Score is 0 for GIPRCNT values of 100 or above, 50 for GIPRCNT values of 0, and 100 for GIPRCNT values of -100.
row,SMILES,growth
1,CCCCCCCCCCCCCCCc1ccc(Cl)c(O)c1Cl (tested in a mixture with another compound),36% (inactive)

# Same assay, conditions: 10 µM
row,SMILES,growth
1,CC1(C)OB(c2ccc(Cn3cc(F)c(=O)[nH]c3=O)cc2)OC1(C)C,106% (inactive)
2,CC#C[C@]1(O)CC[C@H]2[C@@H]3CCC4=CC(=O)CCC4=C3[C@@H](c3ccc4c(c3)OCO4)C[C@@]21C,81.6% (inactive)
3,CCCCCCCCCCCCCCCc1ccc(Cl)c(O)c1Cl (tested in a mixture with another compound),92.2% (inactive)

# Same assay, conditions: 10 µM unless noted
row,SMILES,growth
1,CC(C)N=c1cc2n(-c3ccc(Cl)cc3)c3ccccc3nc-2cc1Nc1ccc(Cl)cc1,15.1% (inactive) and 48.7% (inactive) and 14.1% (inactive)
2,C/C(=N\NC(=O)c1ccncc1)c1ccccc1O,37.1% (inactive) and 10.9% (inactive)
3,CCC(C)C1(C2CCCC2)NC(=O)NC1=O (stereo not given),108% (inactive) and 99.9% (inactive)
4,CNc1cc(-c2cccc(OC(F)(F)F)c2)nc2ccc(N3CCCC3)cc12,34.7% (inactive) and -26.3% (active) and -2.97% (active)
5,C[N+](C)(C)CN1C(=O)c2ccccc2C1=O,97.4% (inactive)
6,COc1cc2nc(N3CCC[C@@H](NC(=O)C4COc5ccccc5O4)C3)nc(N)c2cc1OC (stereo not given in full),100% (inactive) and 94.3% (inactive)
7,CC[N+](CC)(CC(=O)Nc1c(C)cccc1C)Cc1ccccc1,95.2% (inactive) and 105% (inactive)
8,Cc1ccc(NCSc2ccc(Cl)cc2)cc1,97.3% (inactive) and 93.2% (inactive)
9,COc1cc2c(Nc3ccc(Cl)c(Cl)c3F)ncnc2cc1OCC1C[C@@H]2CN(C)C[C@@H]2C1 (stereo not given in full),-88.4% (active) and 27.4% (inactive)
10,O=C(N/N=C/c1cccc2ccccc12)C1CC1,101% (inactive) and 98.5% (inactive)
11,CC(O)(CC(=O)CC(=O)c1ccccc1)c1ccccc1 (stereo not given),106% (inactive) and 102% (inactive)
12,CCOc1ccc2c(S(=O)(=O)O)cccc2c1[N+](=O)[O-],104% (inactive) and 97.6% (inactive)
13,CCC(O)c1ccccc1 (stereo not given),101% (inactive) and 96.1% (inactive)
14,CCNC(=O)Nc1ccc(-c2nc3c(c(N4CCOC[C@@H]4C)n2)CCN(C2COC2)C3)cc1,48% (inactive) and 0.436% (active)
15,Cc1ccc(-c2noc(CC(=O)c3ccc([N+](=O)[O-])cc3)n2)cc1,100% (inactive)
16,CCN(CC)CCCC(C)N(Cc1ccccc1)CC(O)c1ccc(Cl)cc1 (stereo not given),105% (inactive) and 102% (inactive)
17,COc1cc(Nc2nc3ccccc3nc2NS(=O)(=O)c2ccc(NC(=O)c3ccc(C)c(OC)c3)cc2)cc(OC)c1,46.6% (inactive) and 5.53% (active)

row,SMILES,growth
1,N#CCCOc1ccccc1,98.9% (inactive)
2,CO/N=C/C=C\C(=O)N/C=C/C[C@H]1/C=C/[C@H](O)/C=C\C=C\c2cccc(O)c2C(=O)O1,27.5% (inactive) and 29.7% (inactive)
3,ClC/C=C/CSc1ncnc2nc[nH]c12,106% (inactive)
4,O=C=NC(c1ccccc1)(c1ccccc1)c1ccccc1,97.4% (inactive)
5,Nc1ccccc1SC1CC(=O)N(c2cccc3ccccc23)C1=O (stereo not given),92.2% (inactive)
6,CCCCCCCCCCCCOc1ccccc1C=O,94.6% (inactive)
7,COC(=O)c1nc(N)nc(C(=O)OC)c1C(=O)c1ccc(OC)cc1,105% (inactive) and 55.1% (inactive)
8,COc1ccc(NC(=S)Nc2ccccn2)cc1,96.5% (inactive)
9,CC(=O)C(/C=N/C(N)=O)=C(/C)O,104% (inactive)
10,CCOC(=O)c1sc(N)nc1-c1ccccc1,108% (inactive)
11,CC(C)Oc1ccc2cc(-c3nn(CC4CCNCC4)c4ncnc(N)c34)ccc2c1,90.8% (inactive) and 38.9% (inactive)
12,O=[N+]([O-])c1ccc2nc3c4ccccc4c4ccccc4c3nc2c1,65.9% (inactive)
13,Clc1nc(Oc2ccccc2)nc(-c2cn(-c3ccccc3)c3ccccc23)n1,38.8% (inactive)
14,CCCCCn1sc(=O)n(Cc2ccc(CNC(=O)C(C)c3ccc(CC(C)C)cc3)cc2)c1=O (stereo not given),92.5% (inactive) and -15% (active)
15,CC(=O)c1ccccc1O,112% (inactive) and 101% (inactive) and 105% (inactive)
16,O=[N+]([O-])c1ccc(Oc2ccccc2)cc1,109% (inactive) and 103% (inactive)
17,Nc1n[nH]c(=S)n1-c1ccc(Cl)cc1,100% (inactive)

# Same assay, conditions: 50 µM
row,SMILES,growth
1,CC1(C)OB(c2ccc(Cn3cc(F)c(=O)[nH]c3=O)cc2)OC1(C)C,75.1% (inactive)

# Same assay, conditions: 100 µM
row,SMILES,growth
1,CC#C[C@]1(O)CC[C@H]2[C@@H]3CCC4=CC(=O)CCC4=C3[C@@H](c3ccc4c(c3)OCO4)C[C@@]21C,-13.6% (active)
